Positions count from the first letter of the chain named.
Legend:
Experiment in all cases: protein-binding microarray (PBM); PBM: ~300 nM protein, 6 mM HEPES pH 7.8, 80 mM KCl, 0.5 mM EDTA, 0.5 mM EGTA, 6% glycerol, 35 ng/ul poly-dIdC, 1% milk, 1 h, room temperature; Ap Aiptasia and Nv Nematostella (sea anemones) / Co Capsaspora / Aq Amphimedon (sponge) / Dm Drosophila / Hu human; RHD is the Rel homology domain; high values mean tight binding
Conditions in all cases: dsDNA, one strand shown
GST-Ap-NF-kB RHD = biological target: T1, GST-Ap-NF-kB RHD (Exaiptasia pallida (Aiptasia), UniProt A0A913YAJ5 2-422)
T1 sequence: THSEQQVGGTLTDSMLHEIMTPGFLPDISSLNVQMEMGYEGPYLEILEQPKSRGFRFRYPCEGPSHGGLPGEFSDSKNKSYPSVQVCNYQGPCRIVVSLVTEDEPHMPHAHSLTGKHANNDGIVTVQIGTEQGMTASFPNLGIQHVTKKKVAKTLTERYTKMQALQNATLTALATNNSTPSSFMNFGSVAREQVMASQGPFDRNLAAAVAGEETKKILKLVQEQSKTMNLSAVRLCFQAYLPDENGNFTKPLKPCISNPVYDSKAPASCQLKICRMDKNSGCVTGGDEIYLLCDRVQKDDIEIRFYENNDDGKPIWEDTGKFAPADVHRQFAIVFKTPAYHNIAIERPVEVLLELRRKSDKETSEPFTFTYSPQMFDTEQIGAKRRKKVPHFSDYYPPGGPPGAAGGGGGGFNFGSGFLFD

[1] = biological target: T2, GST-Nv-NF-kB (Cys allele) (Nematostella vectensis, UniProt E5G601 2-411)
T2 sequence: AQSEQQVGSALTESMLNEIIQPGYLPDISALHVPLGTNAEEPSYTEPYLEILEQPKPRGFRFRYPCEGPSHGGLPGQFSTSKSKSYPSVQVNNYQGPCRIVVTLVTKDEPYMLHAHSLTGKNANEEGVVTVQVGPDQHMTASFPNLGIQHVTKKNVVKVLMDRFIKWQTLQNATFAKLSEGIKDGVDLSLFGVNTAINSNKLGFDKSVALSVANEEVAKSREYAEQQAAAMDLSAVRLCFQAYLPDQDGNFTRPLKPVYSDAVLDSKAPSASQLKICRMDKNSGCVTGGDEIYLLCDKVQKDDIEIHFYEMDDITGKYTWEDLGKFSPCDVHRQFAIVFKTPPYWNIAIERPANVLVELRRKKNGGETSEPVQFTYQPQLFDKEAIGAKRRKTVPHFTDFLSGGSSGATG

[2] = biological target: T3, GST-Nv-NF-kB (Ser allele) (Nematostella vectensis, UniProt A7UNT2 2-411)
T3 sequence: T2 sequence with Q21R, C66S, S207N, E215Q, V217A, E225K, A268E, D399E

GST-Co-NF-kB = biological target: T4, GST-Co-NF-kB (Capsaspora owczarzaki, UniProt F1ARL5 200-546)
T4 sequence: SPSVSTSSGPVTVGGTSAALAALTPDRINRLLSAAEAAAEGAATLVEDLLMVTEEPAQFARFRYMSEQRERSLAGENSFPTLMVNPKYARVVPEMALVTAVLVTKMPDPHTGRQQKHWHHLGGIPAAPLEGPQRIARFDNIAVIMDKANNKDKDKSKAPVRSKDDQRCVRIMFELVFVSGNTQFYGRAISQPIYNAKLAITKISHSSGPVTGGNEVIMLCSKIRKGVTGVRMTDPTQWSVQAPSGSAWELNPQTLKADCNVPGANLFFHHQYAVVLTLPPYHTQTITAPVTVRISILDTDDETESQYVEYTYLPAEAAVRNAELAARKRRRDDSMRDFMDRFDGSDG

GST-Dm-Relish = biological target: T5, GST-Dm-Relish (Drosophila melanogaster, UniProt Q94527 99-473)
T5 sequence: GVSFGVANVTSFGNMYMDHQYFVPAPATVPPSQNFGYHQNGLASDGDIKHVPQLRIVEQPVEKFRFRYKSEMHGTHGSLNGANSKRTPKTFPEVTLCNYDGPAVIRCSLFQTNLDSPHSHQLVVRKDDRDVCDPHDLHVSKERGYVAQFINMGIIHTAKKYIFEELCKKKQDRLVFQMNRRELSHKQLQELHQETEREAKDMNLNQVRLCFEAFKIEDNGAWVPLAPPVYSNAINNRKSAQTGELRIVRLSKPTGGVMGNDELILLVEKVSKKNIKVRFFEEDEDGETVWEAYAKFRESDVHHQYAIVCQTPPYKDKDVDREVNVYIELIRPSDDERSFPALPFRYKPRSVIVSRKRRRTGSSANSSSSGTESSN

GST-Aq-NF-kB = biological target: T6, GST-Aq-NF-kB (Amphimedon queenslandica, UniProt A9Y5G7 2-389)
T6 sequence: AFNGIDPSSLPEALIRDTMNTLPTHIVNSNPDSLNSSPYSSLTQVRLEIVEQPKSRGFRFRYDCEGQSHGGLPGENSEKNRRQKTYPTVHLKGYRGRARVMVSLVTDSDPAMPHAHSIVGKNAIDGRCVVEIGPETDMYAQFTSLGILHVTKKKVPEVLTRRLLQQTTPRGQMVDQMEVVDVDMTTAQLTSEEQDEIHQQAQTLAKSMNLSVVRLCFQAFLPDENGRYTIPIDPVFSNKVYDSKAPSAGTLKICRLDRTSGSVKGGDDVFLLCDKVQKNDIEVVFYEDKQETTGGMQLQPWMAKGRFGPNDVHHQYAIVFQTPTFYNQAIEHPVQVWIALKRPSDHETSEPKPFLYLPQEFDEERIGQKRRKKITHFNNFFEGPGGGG

GST-Hu-p50 = GST-Hu-p50 (Homo sapiens, UniProt P19838 7-356)
GST-Hu-p50, sequence (P19838 7-356): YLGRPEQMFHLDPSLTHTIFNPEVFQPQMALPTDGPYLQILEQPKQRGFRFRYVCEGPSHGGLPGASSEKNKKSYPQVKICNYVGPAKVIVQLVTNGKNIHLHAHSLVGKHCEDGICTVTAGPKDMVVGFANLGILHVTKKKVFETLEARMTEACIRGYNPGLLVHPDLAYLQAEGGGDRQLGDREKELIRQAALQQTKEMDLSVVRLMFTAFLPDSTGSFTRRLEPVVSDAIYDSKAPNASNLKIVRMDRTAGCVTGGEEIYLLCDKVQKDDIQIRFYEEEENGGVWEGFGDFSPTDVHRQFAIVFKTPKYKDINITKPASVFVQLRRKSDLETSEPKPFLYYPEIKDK

Sequence	binding signal (GST-Ap-NF-kB RHD) [z-score]	binding signal [1] [z-score]	binding signal [2] [z-score]	binding signal (GST-Co-NF-kB) [z-score]	binding signal (GST-Dm-Relish) [z-score]	binding signal (GST-Aq-NF-kB) [z-score]	binding signal (GST-Hu-p50) [z-score]
CCGATTAACATCAAATCTTCCCCTGATGTTAATCGGGTCTTGATTCGCTTGACGCTGCTG	6.29	8.14	10.4	9.84	4.74	6.11	6.14
CCGATTAACATCACACTTTTCCCTGATGTTAATCGGGTCTTGATTCGCTTGACGCTGCTG	3.17	4.45	6.11	4.46	1.59	3.57	2.84
CCGATTAACATCAAGGGGAATCCTGATGTTAATCGGGTCTTGATTCGCTTGACGCTGCTG	9.67	11	10	5.17	9.09	7.69	6.99
CCGATTAACATCAGGAATCTCCCTGATGTTAATCGGGTCTTGATTCGCTTGACGCTGCTG	3.91	6.08	3.67	1.77	2.25	7.75	4.69
CCGATTAACATCAAAATTTCCCGTGATGTTAATCGGGTCTTGATTCGCTTGACGCTGCTG	4.72	6.89	6.74	6.32	4.72	6.67	4.8
CCGATTAACATCAAAGATTCCCCTGATGTTAATCGGGTCTTGATTCGCTTGACGCTGCTG	8.13	10.5	11.7	8.45	7.42	7.27	6.66
CCGATTAACATCAGGCATCCCCATGATGTTAATCGGGTCTTGATTCGCTTGACGCTGCTG	3.84	2.84	3.73	1.82	3.01	2.63	2.9
CCGATTAACATCAGGGGGGACTATGATGTTAATCGGGTCTTGATTCGCTTGACGCTGCTG	5.46	5.17	4.88	5.47	4.09	4.64	3.99
CCGATTAACATCAGGGGATTTTATGATGTTAATCGGGTCTTGATTCGCTTGACGCTGCTG	10.4	11.7	12.7	4.81	9.55	8.66	8.09
CCGATTAACATCAGGGGAAACGATGATGTTAATCGGGTCTTGATTCGCTTGACGCTGCTG	4.89	6.2	8.83	6.65	1.87	3.92	4.62
CCGATTAACATCAGGGGAAAGACTGATGTTAATCGGGTCTTGATTCGCTTGACGCTGCTG	4.98	6.57	7.06	4.97	6.16	5.51	4.9
CCGATTAACATCAAAGCCCCCCCTGATGTTAATCGGGTCTTGATTCGCTTGACGCTGCTG	5.97	4.23	4.62	4.66	6.01	5.12	4.63
CCGATTAACATCAGGGGACCACCTGATGTTAATCGGGTCTTGATTCGCTTGACGCTGCTG	4.71	3.46	2.99	2.22	6.1	4.66	3.71
CCGATTAACATCAGGGGGAATACTGATGTTAATCGGGTCTTGATTCGCTTGACGCTGCTG	8.15	8.32	8.65	9.18	7.69	6.87	6.83
CCGATTAACATCATTCCCGGGAATGATGTTAATCGGGTCTTGATTCGCTTGACGCTGCTG	2.49	4.09	3.45	5.77	1.81	3.95	2.31
CCGATTAACATCAGGGAAATCAATGATGTTAATCGGGTCTTGATTCGCTTGACGCTGCTG	2.16	3.6	4.65	3.49	1.09	2.67	2.57
CCGATTAACATCAGAAAGCCCCCTGATGTTAATCGGGTCTTGATTCGCTTGACGCTGCTG	6.56	7.59	5.42	2.16	7.39	6.98	6.29
CCGATTAACATCAAAAAACCCCTTGATGTTAATCGGGTCTTGATTCGCTTGACGCTGCTG	8.1	8.78	7.86	2.05	8.96	8	7.64
CCGATTAACATCAGGGGAAGTCATGATGTTAATCGGGTCTTGATTCGCTTGACGCTGCTG	5.98	7.2	7.6	4.69	6.43	6.01	5.27
CCGATTAACATCAAAACTCCCCATGATGTTAATCGGGTCTTGATTCGCTTGACGCTGCTG	7.13	6.03	6.69	5.85	5.96	5.83	5.36
CCGATTAACATCAGGGAATGCCCTGATGTTAATCGGGTCTTGATTCGCTTGACGCTGCTG	5.58	7.18	4.19	1.43	7.7	7.91	3.67
CCGATTAACATCAGGAAGTCCCCTGATGTTAATCGGGTCTTGATTCGCTTGACGCTGCTG	8.63	8.97	6.92	2.68	8.96	8.77	6.94
CCGATTAACATCAGACTTTTCCCTGATGTTAATCGGGTCTTGATTCGCTTGACGCTGCTG	2.88	4.94	5.24	4.28	1.62	4.8	3.13
CCGATTAACATCAGGACGTCCCCTGATGTTAATCGGGTCTTGATTCGCTTGACGCTGCTG	7.08	6.03	4.26	2.18	5.29	7.4	4.57
CCGATTAACATCAAAATTCCCCTTGATGTTAATCGGGTCTTGATTCGCTTGACGCTGCTG	10.1	12.5	14.2	7.63	9.78	9.63	8.23

Source: article PMC5700166
